According to PubChem BioAssay (Tox21):
Results filed as inconclusive are left out. Entries that show only a call come without a potency. A number with no mark means an inactive call. Activity calls are given as the source filed them. Unless noted, the call rests on the fitted dose curve; in most records, active means well fitted curve in the direction sought with a large enough effect in the repeat runs; inconclusive means weak or mixed curves; inactive means no such curve, though single readings can be large; an effect the other way counts as inactive or inconclusive.

Legend:
[1] = qHTS assay to identify small molecule antagonists of the estrogen related receptor (ERR) signaling pathway - cell viability counter screen (AID 1224818); further: series mostly up to about 46 µM
Procedure, shortened: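 ERR cells, 2,000 per well, compound added after 6 h and incubated 17.5 h at 37 C. Viability read by CellTiter-Fluor fluorescence after a further 30 min at 37 C.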

[2] = qHTS assay to identify small molecule agonists of the estrogen related receptor (ERR) signaling pathway (AID 1224820)
Procedure, shortened: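 Quantitative HTS of the LOPAC library used NTP ERR reporter cells treated 18 h at 37 C. Signal is luminescence after One-Glo addition and a 30 min room-temperature incubation.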

[3] = system: estrogen-related receptor alpha (ERRalpha) with PGC-1alpha coactivator, human; test: qHTS assay to identify small molecule antagonists of the estrogen related receptor signaling pathway with the pleiotropic PPARgamma coactivator (PGC) (AID 1224821; calls by dose curve; further: nearly all actives have a fitted effect of over 50% in size; further: potency means the concentration at half of the fitted maximal effect)
Procedure, shortened: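 Quantitative HTS for antagonism: PGC/ERR cells received compounds after 6 h attachment and were incubated 18 h at 37 C, with luminescence (One-Glo) as the endpoint.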

[4] = qHTS assay to identify small molecule antagonists of the estrogen related receptor signaling pathway with the pleiotropic PPARgamma coactivator (PGC) cell viability counter screen (AID 1224822; further: potency means the concentration at half of the fitted maximal effect)
Procedure, shortened: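 PGC/ERR cells rested 6 h, then compound-treated 17.5 h at 37 C. CellTiter-Fluor added for 30 min at 37 C, viability measured by fluorescence intensity.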

[5] = qHTS assay to identify small molecule agonists of the estrogen related receptor signaling pathway with the pleiotropic PPARgamma coactivator (PGC) (AID 1224823)
Procedure, shortened: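 Cell-based luciferase assay in the NTP-supplied PGC/ERR line, 2,000 cells/well; 18 h compound exposure at 37 C, luminescence after One-Glo.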

[6] = qHTS assay to identify small molecule antagonists of the estrogen related receptor (ERR) signaling pathway (AID 1224819; further: potency means the concentration at half of the fitted maximal effect; nearly all actives have a fitted effect of over 50% in size)
Procedure, shortened: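 ERR reporter cell line (NTP) plated at 2,000 cells/well, settled 6 h at 37C/5% CO2, then exposed to LOPAC compounds for 18 h at 37C. One-Glo luciferase luminescence read after 30 min at room temperature.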

Compound | Potency [1] | Potency [2] | Potency [3] | Potency [4] | Potency [5] | Potency [6]
COc1ccc(NC(=O)c2ccc(-c3ccc(-c4noc(C)n4)cc3C)cc2)cc1N1CCN(C)CC1 | inactive | inactive | inactive | inactive | inactive | 
C[C@@H](N)C1CCC(C(=O)Nc2ccncc2)CC1 (stereo partly drawn) | inactive | inactive | 14.4 µM (active) | inactive | inactive | 
COc1ccc(CCn2nnnc2C2(c3ccc(C)cc3)CC2)cc1 | inactive | inactive | inactive | inactive | inactive | 
S=C(S)N1CCCC1 | inactive | inactive | 3.22 µM (active) | 0.287 µM (active) | inactive | 
COc1cccc(OC)c1OCCNCC1COc2ccccc2O1 (stereo not drawn) | inactive | inactive | inactive | inactive | inactive | 
COC(=O)[C@H](NC(=O)c1cc(-c2ccccc2)nc2ccccc12)c1ccccc1 | inactive | inactive | inactive | inactive | inactive | 
CC(C)(C)c1ccc(/C=C/C(=O)Nc2ccc3c(c2)OCCO3)cc1 | inactive | inactive | inactive | inactive | inactive | 
c1ccc2c(c1)CC(N1CCN(c3cccc4c3OCCO4)CC1)C2 | inactive | inactive | inactive | inactive | inactive | 
COc1cc(SC)ccc1C(=O)N1CCC(Cc2ccccc2)CC1 | inactive |  |  | inactive | inactive | 20.3 µM (active)
c1ccc2c(c1)CCC[C@H]2Nc1nc2ccccc2[nH]1 | inactive | inactive | inactive | inactive | inactive | 
Clc1ccc(N2CCN(Cc3cc4ccccn4n3)CC2)cc1 | inactive | inactive |  |  | inactive | 
COc1cc([C@@H]2c3cc4c(cc3[C@H](O)C3COC(=O)[C@@H]32)OCO4)cc(OC)c1OC (stereo partly drawn) | inactive |  |  | inactive |  | 
C[C@]12C=CC(=O)C=C1CC[C@@H]1C2=CC[C@]2(C)[C@@H](C(=O)CN3CCN(c4cc(N5CCCC5)nc(N5CCCC5)n4)CC3)CC[C@@H]12 | inactive | inactive |  | inactive | inactive | 
O=C(CCc1ccncc1)NNC(=O)N1Cc2ccccc2Oc2ccc(Cl)cc21 | inactive | inactive |  | inactive | inactive | 
N.N.O=C(O)C1(C(=O)O)CCC1.[Pt+2] | inactive |  |  | inactive |  | 
C[C@@H](CN1CCC(Cc2ccccc2)CC1)[C@@H](O)c1ccc(O)cc1 | inactive | inactive |  | inactive | inactive | 
COc1ccccc1N1CCN(CCN(C(=O)c2ccc(F)cc2)c2ccccn2)CC1 | inactive | inactive | inactive | inactive | inactive | 

Compound | Potency [1] | Potency [2] | Potency [3] | Potency [4] | Potency [5] | Potency [6]
C[C@@]1(C2CCCC2)Cc2cc(OCC(=O)O)c(Cl)c(Cl)c2C1=O | inactive | inactive |  | inactive | inactive | 
O=c1cc(N2CCOCC2)oc2c(-c3ccccc3)cccc12 | inactive | inactive |  | inactive | inactive | 
O=c1[nH]c2cc(C(F)(F)F)ccc2n1-c1cc(C(F)(F)F)ccc1O | inactive | inactive | inactive | inactive | inactive | 
COCCOc1cc2ncnc(Cl)c2cc1OCCOC | inactive | inactive |  | inactive | inactive | 
CC(C)[C@H](NC(=O)OCc1ccccc1)C(=O)N[C@H](C=O)Cc1ccccc1 | inactive | inactive |  |  | inactive | 
CCN(CC)CCCCCCCCOC(=O)c1cc(OC)c(OC)c(OC)c1 | inactive | inactive | inactive |  | inactive | 
COc1cccc(OC)c1OCCNCC1CSc2ccccc2O1 (stereo not drawn) | inactive | inactive | inactive | inactive | inactive | 
c1ccc(C(NCc2cccnc2)(c2ccccc2)c2ccccc2)cc1 | inactive | inactive | 24.6 µM (active) |  | inactive | 
CC(N)(Cc1ccc(O)c(O)c1)C(=O)O (stereo not drawn) | inactive |  |  | inactive |  | 
COC(=O)c1c(C)[nH]c(C)c1C(=O)c1ccccc1Cc1ccccc1 | inactive | inactive | inactive | inactive | inactive | 
CN1C2CCC1CC(OC(=O)C(CO)c1ccccc1)C2 (stereo not drawn) | inactive |  |  | inactive |  | 
N=C(N)c1ccc(N)cc1 | inactive | inactive |  | inactive |  | 
c1ccc(C(NCCNC(c2ccccc2)c2ccccc2)c2ccccc2)cc1 | inactive | inactive |  | inactive | inactive | 
CC#CCOC(=O)c1c(C)nc2sc3c(c2c1N)CCC(O)C3 (stereo not drawn) | inactive | inactive | inactive | inactive | inactive | 
Nc1ncnc2c1ncn2[C@@H]1O[C@H](CO)C(O)[C@H]1O (stereo partly drawn) | inactive |  |  | inactive |  | 
O=C(CCSCc1ccco1)NNC(=O)N1Cc2ccccc2Oc2ccc(Cl)cc21 | inactive | inactive |  | inactive | inactive | 
